Assay results published in paper PMC4336329 (PLoS ONE, 2015).
Screen size: about 310,000 compounds; about 14,000 (4.5%) showed an effect of 50% or more. Effects have a minus sign here. For the sample, strong results were picked, then their nearest neighbours and some compounds at random.

Target: human ether-à-go-go-related gene (hERG) potassium channel (human, UniProt Q12809)
Test: primary screen, population patch clamp on CHO cells stably expressing hERG; higher = less effect of the substance
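Also: peak tail current of the secondary pulse compared with the same well before compound.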

human ether-à-go-go-related gene (hERG) potassium channel, sequence (Q12809 whole entry, looked up): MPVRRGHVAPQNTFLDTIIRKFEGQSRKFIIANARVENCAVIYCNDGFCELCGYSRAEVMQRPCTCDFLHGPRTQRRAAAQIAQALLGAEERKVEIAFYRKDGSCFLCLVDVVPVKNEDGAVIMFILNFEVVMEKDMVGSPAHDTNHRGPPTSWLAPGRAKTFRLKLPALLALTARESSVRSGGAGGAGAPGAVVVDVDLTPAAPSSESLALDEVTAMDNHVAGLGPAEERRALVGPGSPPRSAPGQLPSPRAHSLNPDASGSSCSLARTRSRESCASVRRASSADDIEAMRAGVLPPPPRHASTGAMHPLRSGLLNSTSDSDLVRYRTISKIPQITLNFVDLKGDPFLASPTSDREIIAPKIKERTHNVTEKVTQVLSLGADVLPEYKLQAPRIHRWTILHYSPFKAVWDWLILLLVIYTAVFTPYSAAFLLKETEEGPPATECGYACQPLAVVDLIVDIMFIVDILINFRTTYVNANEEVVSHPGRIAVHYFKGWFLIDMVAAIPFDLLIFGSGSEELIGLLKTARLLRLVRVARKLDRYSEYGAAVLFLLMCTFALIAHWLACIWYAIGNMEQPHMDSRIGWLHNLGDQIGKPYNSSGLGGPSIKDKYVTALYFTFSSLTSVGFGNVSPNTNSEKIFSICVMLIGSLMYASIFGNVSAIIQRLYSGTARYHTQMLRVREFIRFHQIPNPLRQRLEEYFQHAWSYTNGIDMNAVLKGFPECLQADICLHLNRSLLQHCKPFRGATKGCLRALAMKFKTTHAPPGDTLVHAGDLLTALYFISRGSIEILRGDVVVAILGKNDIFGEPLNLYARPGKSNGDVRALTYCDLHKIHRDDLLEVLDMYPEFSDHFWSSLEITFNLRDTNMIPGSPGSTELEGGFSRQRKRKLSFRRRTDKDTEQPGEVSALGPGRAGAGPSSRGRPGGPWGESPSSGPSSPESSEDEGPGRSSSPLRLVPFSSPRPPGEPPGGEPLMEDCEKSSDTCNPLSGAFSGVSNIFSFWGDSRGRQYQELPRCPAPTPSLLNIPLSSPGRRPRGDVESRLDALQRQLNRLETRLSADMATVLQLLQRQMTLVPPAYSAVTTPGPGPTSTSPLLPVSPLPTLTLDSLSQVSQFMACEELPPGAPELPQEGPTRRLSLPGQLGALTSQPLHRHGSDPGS

Row | SMILES | hERG current change (%, negative = inhibition) at 10uM
1 | Fc1ccc(NC(=S)N/N=C/c2cccc(Br)c2)c(F)c1 | 3.9%
2 | COc1ccc(N2CCN(c3ncnc4sc(C(=O)NCC5CCCO5)c(C)c34)CC2)cc1 (stereo not drawn) | -63.4%
3 | COc1ccc(S(=O)(=O)N2CC(C)OC(C)C2)cc1C(=O)N1CCCCC1 (stereo not drawn) | 6.93%
4 | O=C(CCCOc1ccccc1)N1CCN(c2ccccn2)CC1 | -8.9%
5 | Cc1ccccc1OCC(O)CN1CCN(C)CC1.Cl (stereo not drawn) | -0.704%
6 | CCC1(C(=O)OC)NC(c2ccco2)C2C(=O)N(c3ccc(F)cc3)C(=O)C21 (stereo not drawn) | 6.75%
7 | O=C(Nc1c2c(nn1-c1cccc(Cl)c1)CS(=O)(=O)C2)C1CC1 | -66.9%
8 | CC(CCc1ccccc1)N1CCN(Cc2ccccc2)CC1 (stereo not drawn) | -75.2%
9 | CNc1nc(SC(C)C(=O)Nc2ccc(Cl)c(Cl)c2)nc(N2CCOCC2)n1 (stereo not drawn) | 19.6%
10 | Cc1cc(NC(=O)c2nn3cccnc3c2Cl)no1 | 6.12%
11 | COc1ccc(CCNC(=O)C(C)OC(=O)c2nsc(Cl)c2Cl)cc1OC (stereo not drawn) | 12.4%
12 | Fc1ccc(-c2cc(C(F)(F)F)nc(NCc3cccs3)n2)cc1 | 14.4%
13 | Cc1nn(CC(=O)N2CCCCCC2)c(=O)c2cc3occc3n12 | 14.6%
14 | O=C(CCNC(=O)c1ccc(Br)cc1)Nc1cccc(S(=O)(=O)N2CCCCCC2)c1 | -34.1%
15 | Cc1nn(Cc2ccccc2)c(C)c1NC(=O)c1ccc([N+](=O)[O-])cc1[N+](=O)[O-] | -57%
16 | COc1cc(NC(=O)CSc2nc(=O)n(CCN3CCOCC3)c3c2CCC3)cc(OC)c1 | -41.9%
17 | CC(=O)Nc1ccc(C(=O)N2CCN(S(=O)(=O)c3ccc4c(c3)OCCCO4)CC2)cc1 | 5.45%
18 | COc1ccccc1NC(=O)CSc1nnc(-c2ccoc2C)n1CCc1ccccc1 | -64.8%
19 | O=C(Nc1ccccc1NC(=O)NC1CCCCC1)NC1CCCCC1 | 0.961%
20 | Cc1ccccc1OCCC(=O)OCC(=O)c1c(N)n(CC(C)C)c(=O)n(C)c1=O | -75.2%
21 | O=C(CCN1C(=O)/C(=C/C=C/c2ccccc2)SC1=S)Nc1nc2ccccc2s1 | 18.3%

Row | SMILES | hERG current change (%, negative = inhibition) at 10uM
22 | N#Cc1c(-c2ccccc2)ccn(Cc2cccc(Cl)c2)c1=O | 8.43%
23 | O=C(CN1CCC(n2nnc3ccccc32)CC1)Nc1ccc2c(c1)CCC2 | -39.3%
24 | O=C(CCCn1c(=O)[nH]c2ccsc2c1=O)NCc1cccs1 | 4.11%
25 | CC(NC(=O)CCCn1cc([N+](=O)[O-])cn1)c1ccccc1 (stereo not drawn) | -3.6%
26 | N/C(=N\OC(=O)c1ccc2ccccc2c1)c1ccncc1 | -38.4%
27 | COc1ccc(CNc2ncnc3ccccc23)cc1 | 21.7%
28 | Cc1cc(NC(=O)CN(C)S(=O)(=O)c2ccc(-c3ccc(=O)[nH]n3)s2)ccc1Br | 7.95%
29 | Cc1nc(Cl)c2c(n1)NC1=C(O2)C(=O)CCC1 | 14.7%
30 | COc1ccc(CN2CCN(C3CCC3)CC2CCO)cc1C (stereo not drawn) | 8.14%
31 | CCCn1c(=N)c(C(=O)NCC2CCCO2)cc2c(=O)n3cccc(C)c3nc21 (stereo not drawn) | -76.3%
32 | COc1cccc(/C=N/NC(=O)COc2cccc3cccnc23)c1O | 0.232%
33 | CCCCn1c(SCC(=O)Nc2ccc3c(c2)CCC3)nc2ccccc2c1=O | -33.6%
34 | O=C(CSc1nnc(-c2ccncc2)n1Cc1ccco1)Nc1nc(-c2ccccc2)cs1 | -57.4%
35 | CCn1cc(C(=O)NCc2cccc(F)c2)c(=O)c2cc(F)c(N3CCN(C(=O)c4ccco4)CC3)cc21 | -21%
36 | COc1ccc(CNCC(O)(c2ccc(Cl)cc2)c2ccc(Cl)cc2)cc1 | -12%
37 | COc1ccc(/C=N/Nc2cc(C)nc3c(C)cccc23)cc1 | -57.5%
38 | O=C(CCN1CCN(c2ccccn2)CC1)Nc1ccc(F)cc1 | -42.5%
39 | Cc1ccc(OCC(=O)N2CCN(C(=O)c3cccc(F)c3)CC2)cc1 | -13.3%
40 | CC(NC(=O)Cc1ccc(NS(=O)(=O)c2cccc(C(F)(F)F)c2)cc1)c1ccccn1 (stereo not drawn) | -7.55%
41 | CS(=O)(=O)Nc1ccc(C2=NN(S(C)(=O)=O)C(c3ccccc3)C2)cc1 (stereo not drawn) | -73.6%
42 | CC(C)CN(CCNC(=O)CC1Oc2ccccc2NC1=O)CC(C)C (stereo not drawn) | -27.7%

Row | SMILES | hERG current change (%, negative = inhibition) at 10uM
43 | Cc1c(C)n2c3c(cccc13)CC2 | -0.781%
44 | CC(NC(=O)c1cccc(Br)c1)c1ccccc1 (stereo not drawn) | -2.43%
45 | CCOC(=O)N1CCC(NC(=O)c2ccc3c(Cl)c4c(nc3c2)CCCC4)CC1 | -36.6%
46 | O=[N+]([O-])c1ccc(N2CCN(S(=O)(=O)c3ccccc3)CC2)cc1NCc1cccnc1 | 1.8%
47 | CCc1ccccc1S(=O)(=O)Cc1ccc(C(=O)NCc2cccs2)o1 | -22.5%
48 | COc1ccc(CSCCc2n[nH]c(=S)n2-c2ccccc2)cc1 | 20.1%
49 | O=C(Nc1cccc(F)c1)C1CCN(C(=O)c2ccco2)CC1 | -26.4%
50 | COC(=O)c1ccc(-c2nc(CN3CCCN(C(=O)c4ccco4)CC3)c(C)o2)cc1 | -41.4%
51 | CC(=O)c1sc2nc(-c3ccc(C)cc3)c3c(c2c1N)CCCC3 | 2.68%
52 | c1ccc(OCCCCN2CCOCC2)cc1 | -14.5%
53 | O=C(Nc1ccccc1C(=O)Nc1ccc(Br)cn1)c1cccc([N+](=O)[O-])c1 | 16.6%
54 | O=C(CSc1nnc(-c2ccco2)n1Cc1ccco1)NCc1cccs1 | -33.1%
55 | COc1cc2c(=O)n(CC3CCCO3)c(=O)n(CC(=O)Nc3ccccc3)c2cc1OC (stereo not drawn) | -2.85%
56 | O=C(CCCN1CCC(O)(c2ccc(Br)cc2)CC1)c1ccc(F)cc1 | -79.7%
57 | C/C(Cl)=C\Cn1c(NCCc2ccccc2)nc2c1c(=O)n(C)c(=O)n2C | -9.3%
58 | COc1ccc(-c2nn(-c3ccccc3)cc2/C=C2/SC(=S)N(CCCC(=O)O)C2=O)c(C)c1 | 26%
59 | O=C(NCCN1CCOCC1)c1ccc2c(c1)N(Cc1ccc(F)cc1)C(=O)CS2 | 0.414%
60 | COc1cccc(N2CCN(Cc3nc4ccccc4c(=O)[nH]3)CC2)c1 | -18.9%
61 | COc1cc(/C=C2\C(=O)ON=C2c2ccccc2)cc(Cl)c1O | -49.9%
62 | OCCC1CN(Cc2ccccc2O)CCN1CCc1ccccc1 (stereo not drawn) | -35.6%
63 | O=C(Nc1cccc(Cl)c1)OC1CCCCc2cccnc21 (stereo not drawn) | 4.75%

Row | SMILES | hERG current change (%, negative = inhibition) at 10uM
64 | N#Cc1nc(-c2ccco2)oc1N1CCCC1 | -11.1%
65 | CC(=O)N1CCCC(N2CCN(c3cccc(C(F)(F)F)c3)CC2)C1 (stereo not drawn) | -3.73%
66 | COc1ccc(N2CCN(C(CNS(=O)(=O)c3cc(F)ccc3F)c3cccnc3)CC2)cc1 (stereo not drawn) | -69%
67 | O=c1[nH]c2ccccc2nc1/C=C(\O)c1cccs1 | 19.5%
68 | Cc1cccc(NC(=O)c2c(O)c3ccccc3n(C)c2=O)c1 | 25.8%
69 | COc1cc2c(cc1OC)CN(C(=O)c1cc(C3CC3)nn1-c1ccccc1)CC2 | -56.2%
70 | Cc1ccc(S(=O)(=O)N2c3ccccc3CC2C)cc1 (stereo not drawn) | 13.4%
71 | COc1ccc(CCNC(=O)c2cccc3ccccc23)cc1OC | 7.77%
72 | COc1ccc2c(c1)c(CC(=O)O)c(C)n2C(=O)c1ccc(Cl)cc1 | 6.45%
73 | COCCNC(=O)CSc1ncnc2sc(-c3ccccc3)cc12 | 2.83%
74 | CCOC(=O)N1CCC(N2Cc3cccc(C(=O)Nc4ccccc4OC)c3C2=O)CC1 | -79.2%
75 | Cc1cccc(C)c1-n1c(C)nn(CC#N)c1=O | 19.1%
76 | O=C(CCCN1CCC(n2c(=O)[nH]c3ccccc32)CC1)c1ccc(F)cc1 | -73%
77 | Cn1c(CN2CCOCC2)nnc1SCC(=O)NC1CCCCC1 | 17.7%
78 | Cc1cc(C)nc(SCc2nnc(SCC(=O)Nc3nccs3)n2Cc2ccco2)n1 | -25%
79 | O=C(Nc1ccn(-c2ccccc2)n1)c1ccccc1Br | -66%
80 | CC(C)c1cc(CNC(=O)CC2C(=O)NCCN2CC2CCCCC2)on1 (stereo not drawn) | 11.2%
81 | CN(Cc1ccccc1)C(=O)C1CCCN(Cc2cccc(Cl)c2)C1.O=C(O)C(=O)O (stereo not drawn) | -23.5%
82 | COc1cc(NC(=O)C/C(C)=N/NC(=O)C2CCCCC2)c(OC)cc1Cl | 9.28%
83 | CCC(=O)N1CCN(c2ccccc2NC(=O)Cc2ccccc2)CC1 | -29.1%
84 | O=c1c2cc(NC(=S)NCc3ccccn3)ccc2nc2n1CCCCC2 | -6.42%
